Bioassay records as filed in PubChem BioAssay.
Sampled rows, rich in hits. Any-hit rate of the full collection: about 3.8%.
ATXN2 expr inh: inhibitors of ATXN2 expression. HEK-293 ATXN2-luciferase reporter, luminescence, 24 h. Potency, µM (doses to about 57 µM), without a hit: top-dose activity change, negative = inhibition, hits mostly inhibitors. actives 0.72% (n = 360,000). AID 1745845; also: % is scaled to controls: 0 for no effect and ±100 for the full control effect; nearly all actives have a fitted effect of over 55% in size
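ATXN2-luciferase reporter cells (luciferase flanked by upstream and downstream ATXN2 gene portions) were treated 24 h at 37 °C with compounds at up to 57 uM. SteadyGlo luminescence gave expression; GF-AFC fluorescence gave viability.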
S2 tox: cell viability loss in ATXN counter-screen; S2 cells (HEK-293 line with an ATXN2-luciferase reporter) viability, CellTiter-Fluor protease fluorescence, 24 h; Potency, µM (titrated, usually from 56.7 µM), actives largely listed as cytotoxic; actives 0.49% (n = 400,000); AID 651635; also: nearly all actives have a fitted effect of over 40% in size
TGFb inhibitor: blocks TGF-b signaling; HepG2 CAGA-GFP TGF-b/SMAD3 reporter, GFP fluorescence, 18 h; TGF-beta stimulated, 500 pg/mL final; Potency, µM (highest dose often 46.1 µM), for the others: top-dose activity, negative = inhibition, hits mostly inhibitors; actives 1.2% (n = 410,000); also: % is scaled to controls: 0 for no effect and ±100 for the full control effect; nearly all actives have a fitted effect of over 65% in size
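Per well, imaged GFP fluorescence of HEPG2 CAGA-GFP cells gives the signal; cells get compound, then TGF-beta (500 pg/mL final), 18 h at 37 degrees C; %Activity versus -TGF-beta and +DMSO controls.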
Nrf2 inh: Nrf2 pathway inhibition; Potency, µM (top dose mostly 46 µM), for inactives: at the highest dose activity change, negative = inhibition, most hits filed as inhibitors; actives 2.1% (n = 360,000); A549 ARE-Fluc reporter, luciferase luminescence, 18-24 h; also: % is scaled to controls: 0 for no effect and ±100 for the full control effect; nearly all actives have a fitted effect of over 60% in size
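Nrf2 activity is the BugLite luminescence, read 15 min after reagent at room temperature, following CellTiter-Fluor cytotoxicity readout (30 min, 37C). Compound titrations were applied for 18-24 h to 5000 A549 ARE_Fluc cells/well in 5% FBS OPTI-MEM.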
HepG2 tox: HepG2 cytotoxicity, counter-screen for TGF-b inhibitors; HepG2 CAGA-GFP viability, ATP luminescence, 18 h; Potency, µM (highest dose often 46.1 µM), without a hit: top-dose activity change, negative = cytotoxicity, actives largely listed as cytotoxic; actives 0.76% (n = 410,000)
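CellTiter-Glo luminescence gave cytotoxicity after 18 hours at 37 degrees C. The cells were HepG2 CAGA-GFP in 1% FBS DMEM, stimulated with 500 pg/mL TGF-beta after compound addition. %Activity was normalised to no-cell wells (complete cell-killing) and DMSO (no toxicity), and curves were fitted and classified.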
A549 viability: kills or reduces viability of A549 cells in Nrf2 counter-screen; A549 ARE-Fluc cells, CellTiter-Fluor viability, 18-24 h; Potency, µM (series often up to 46 µM), for inactives: top-dose activity change, negative = cytotoxicity, most hits filed as inhibitors; actives 0.16% (n = 390,000); AID 504648; also: % is scaled to controls: 0 for no effect and ±100 for the full control effect
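A549 ARE_Fluc cells in 5% FBS OPTI-MEM were exposed to compounds in concentration-response for 18-24 h at 37 deg C. Viability was read by CellTiter-Fluor fluorescence (Ex 405/Em 525) after 30 min, before the luciferase read.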
* hit, by the source's call; i = inactive; ? = inconclusive; / = not tested or not shown; ! = repeats disagree; [ ] = dose if it differs, or a comment. Calls follow the shape of the dose curve; as a rule, active = well fitted curve in the direction sought with a large enough effect; inconclusive = small, poorly fitted or top-dose-only effect, or another doubt; inactive = no such curve, though single readings can be large; an effect the other way counts as inactive or inconclusive. Potency is read from the fitted curve at half-maximal effect.

SMILES | ATXN2 expr inh | S2 tox | TGFb inhibitor | Nrf2 inh | HepG2 tox | A549 viability
CCOC(=O)c1ccc(NC(=S)N2CCSC2c2ccc(Cl)cc2)cc1 (stereo unspecified) | 11% | ? | 3% | 21µM* | -19% | ?
Cc1ccc2occ(CC(=O)Nc3ccc(S(=O)(=O)N4CCC(C)CC4)cc3)c2c1 | -39% | ? | ? | 26µM* | -55% | -13%
CC(C)(C)OC(=O)N1CCC(c2c(C(=O)NCCc3ccsc3)cnn2-c2ccccc2Cl)CC1 | / | / | 0% | -41% | -27% | 1%
COc1cc(C2C=C(Nc3ccccc3)C(=O)N2c2ccccc2)ccc1O (stereo unspecified) | 8% | i | 12% | 18µM* | -31% | ?
CC(C)N1C/C(=C/c2cccnc2)C(=O)/C(=C/c2cccnc2)C1 | -11% | ? | 7.1µM* | 5% | -28% | 0%
CC(C)(C)c1ccc(OCCn2c(CCNC(=O)C3CCCCC3)nc3ccccc32)cc1 | / | / | 20µM* | 18µM* | -78% | -29%
COCCn1c(SCC(=O)c2c(-c3ccccc3)n(C)c3ccccc23)nnc1-c1ccncc1 | 4% | i | 0% | ? | -2% | 0%
Cc1ccc(C)c(C(=O)CCC(=O)N2CCN(c3cccc(C(F)(F)F)c3)CC2)c1 | -17% | i | 11µM* | ? | -49% | -9%
Cc1ccnc(NS(=O)(=O)c2ccc(NC(=O)c3ccc([N+](=O)[O-])s3)cc2)n1 | ? | i | ? | -14% | 11µM* | -18%
CCOC(=O)C1=C(CN2CCN(c3ccccc3F)CC2)NC(=O)NC1c1ccc(Cl)cc1 (stereo unspecified) | 8% | i | -9% | 21µM* | -7% | -22%
CC1=C(C(=O)OC(C)C)C(c2cn(-c3ccccc3)nc2-c2cccs2)NC(=O)N1 (stereo unspecified) | / | i | 6% | 18µM* | -4% | ?
COC(=O)c1ccccc1NC(=O)c1nc(S(=O)(=O)Cc2cccc(C)c2)ncc1Cl | / | / | -3% | 20% | 4% | -11%
C=CCn1c(SCC(=O)Nc2sccc2C(N)=O)nc2ccc(Cl)cc2c1=O | ? | i | -17% | ? | -24% | ?
O=C(CCl)Nc1cc(SCC(O)CO)cc([N+](=O)[O-])c1 (stereo unspecified) | 4µM* | 8.9µM* | 2.8µM* | 4.6µM* | -90% | 6.5µM*
O=C(c1cccnc1)N1CCN(c2c(Cl)cccc2[N+](=O)[O-])CC1 | -9% | ? | 3% | -22% | 3% | -10%
OC1(c2ccc3c(c2)CN(Cc2nccs2)CCO3)CCN(c2ccccc2F)CC1 | / | i | / | / | / | /
CC(C)(C)CC(C)(C)c1ccc(O)c(Cc2ccc(Cl)cc2Cl)c1 | 22µM*! | 28µM* | ? | ? | -41% | -17%
CCc1cc(=O)oc2c(C)c(OS(C)(=O)=O)ccc12 | 2% | i | -7% | 2% | -4% | 3%
Cc1ccc(S(=O)(=O)Nc2ccc3nc(C)sc3c2)cc1 | -8% | i | 0% | 15µM* | -16% | -5%
CC(=O)Nc1ccc(Br)c2ccccc12 | -19% | i | -11% | 15% | -6% | 6%
COC(=O)c1ccc2nc(-c3ccc4c(c3)OCO4)cn2c1 | ? | i | ? | ? | 8% | 0%
Cc1cccc(-n2nnc(C(=O)Nc3ccc(F)cc3)c2N)c1 | 51% | i | -8% | ? | 6% | -11%
Cc1ccc(C(=O)CSc2nnc(COc3ccccc3)o2)cc1 | -6% | i | -5% | -8% | 6.3µM* | 4%
COc1ccccc1CNc1nc(Nc2cccc(-c3cnco3)c2)c2sccc2n1 | 0% | 20µM* | ? | / | -72% | /
CCN1CCN(C(=O)c2cc3c(s2)-c2ccccc2S(=O)(=O)C3)CC1 | -5% | i | 0% | 10% | -28% | 1%
SMILES | ATXN2 expr inh | S2 tox | TGFb inhibitor | Nrf2 inh | HepG2 tox | A549 viability
COc1ncnc2c1ncn2CCCN(C)CCc1ccccn1 | 4% | i | 6% | / | -5% | /
O=c1[nH]nc(OCCCc2ccc(Cl)cc2)c(NCc2cccnc2)c1Br | 24µM* | / | / | / | / | /
Cc1cccc(N=C2NN=C(c3c(C)[nH]c4ccccc34)CS2)c1 | 28µM* | ? | 0% | ? | -101% | ?
CCC(CC)c1nnc(NC(=O)C2CC(=O)N(C3CCCC3)C2)s1 (stereo unspecified) | -4% | i | -5% | -20% | -2% | 3%
COc1cc2ccccc2cc1C(=O)Nc1ccc(N2CCN(C(=O)C(C)C)CC2)cc1 | / | ? | 15% | ? | -7% | -1%
Cn1nc(C(=O)OCc2ccc(F)cc2)c2ccccc2c1=O | -21% | i | 11% | ? | -13% | 1%
CCOc1ccc(S(=O)(=O)N2CCC(C(=O)N3CCCCCC3)CC2)cc1C | -18% | i | -22% | 18µM* | -14% | 0%
COc1ccc(CCNC(=O)[C@H](C)N2C(=O)N3CCc4c([nH]c5ccccc45)[C@@]3(C)C2=O)cc1OC | ? | ? | -17% | 16µM* | -6% | -18%
Oc1cccc(Nc2nc(NCC3CCCO3)c3ccccc3n2)c1 (stereo unspecified) | -22% | ? | ? | 5% | -27% | -2%
CCOc1ccc(OCC)c(NC(=O)c2nnn(CC(=O)Nc3cc(Cl)ccc3OC)c2N)c1 | ? | 10µM* | ? | ? | -6% | -5%
Cc1ccc(NC(=O)Cn2c(=O)n(-c3ccc(Cl)c(Cl)c3)c(=O)c3c(C)c(C)sc32)c(C)c1 | 6% | i | 2% | 11% | -3% | 1%
CN(C(=O)C=Cc1ccccc1)c1ccccc1 | 32% | i | -3% | ? | -9% | 2%
Nn1c(-c2cccc(O)c2)nnc1-c1cccc(O)c1 | -7% | i | -10% | 13% | 1% | 1%
CCN(CC)CCCNC(=O)C1CCN(S(C)(=O)=O)CC1 | / | / | 0% | / | 9% | -2%
CCOC(=O)C1CCCN1C(=O)C1(NC(C)=O)CCCC1 (stereo unspecified) | 0% | i | 2% | -7% | -1% | -5%
C[C@@H]1CCCCO[C@@H](CN(C)Cc2ccc(C(F)(F)F)cc2)[C@@H](C)CN([C@H](C)CO)C(=O)c2cc(N(C)C)ccc2O1 | ? | 22µM* | ? | / | -25% | /
O=C(Nc1nnc(Cc2ccc(Cl)cc2)s1)C1CCN(C(=O)c2ccco2)CC1 | / | / | ? | 16µM* | -8% | -6%
COc1cc(/C=N/Nc2nncn2N)ccc1OCc1c(C)no[n+]1[O-] | / | i | 7.1µM* | -19% | 10µM* | -8%
